Activity calls are given as the source filed them. Rule for the calls: active = hit-call score of the fitted dose curve at least 0.9, where 1 is the maximum; inactive = score below 0.9.
target: Peroxisome proliferator-activated receptor gamma (Homo sapiens) (UniProt P37231); experiment: ATG_hPPARg_EcoTox2: Attagene TRANS-FACTORIAL EcoTox-2 HepG2 Assay for human Peroxisome Proliferator-activated Receptor gamma (PPARg)
Protocol: ATG_EcoTox2 is a cell-based, multiplexed assay created by modifying the existing Attagene TRANS-FACTORIAL system to include a panel of nuclear receptors from some or all the following species: human (Homo sapiens), african clawed frog (Xenopus laevis), rainbow trout (Oncorhynchus mykiss), japanese medaka (Oryzias latipes), and zebrafish (Danio rerio). The ECOTOX2-FACTORIAL format uses HepG2, a human liver cell line, with measurements taken at 24 hours after chemical dosing in a 24-well plate. ATG_hPPARg_EcoTox2 is one of 29 assay components calculated in the ATG_EcoTox2 assay. It is designed to make measurements of mRNA induction, a form of inducible reporter, as detected with fluorescence intensity signals by Reverse transcription polymerase chain reaction (RT-PCR) and Capillary electrophoresis technology.The assay endpoint ATG_hPPARg_EcoTox2 was analyzed in the positive analysis fitting direction relative to DMSO as the negative control and baseline of activity. Using a type of inducible reporter, measures of mRNA for gain-of-signal activity can be used to understand the reporter gene at the transcription factor-level as they relate to the gene PPARg. Furthermore, this assay endpoint can be referred to as a primary readout, because this assay has produced multiple assay endpoints where this one serves a reporter gene function. To generalize the intended target to other relatable targets, this assay endpoint is annotated to the nuclear receptor intended target family, where the subfamily is non-steroidal.
Human liver HepG2 cells are transiently transfected with multiple reporter transcription units (MRTUs) in 6-well plates using FuGene 6 reagent (Roche; 3 ml FuGene/1 mg DNA). The MRTU constructs are regulated by a cis-regulating element (promoter). Each RTU expresses a GAL4-UAS that regulates the transcription of a nearby target reporter gene sequence. A major difference between the CIS and TRANS system is that in CIS activities of endogenous TFs are measured, whereas the TRANS assay evaluates changes in activities of exogenous, chimeric NR-Gal4 proteins. […] At the end of 24 hour incubation, total RNA was isolated using TriZol reagent (Invitrogen). The isolated RNA is then reverse-transcribed using oligo(dT) primer and Mo-MLV reverse transcriptase (Invitrogen) with DNAse I (Ambion) treatment for 30 min. The one-tenth of the produced cDNA was amplified by PCR using Taq DNA polymerase (Invitrogen) and two reporter sequence-specific primers. The PCR products were fluorescently labeled by primer extension with 6-arboxyfluorescein (6-FAM) 5'-labeled reporter sequence-specific primer (2 min at 95 C, 20 s at 68 C and 10 min at 72 C) and these products were digested with 5U of HpaI (New England Biolabs) for 2h at 37 C. The fragments were purified using Qiaquick PCR columns (Qiagen), analyzed on an ABI 3130xL genetic analyzer (Applied Biosystems) with peak positions identified by using a set of X-rhodamine (ROX)-labeled MapMarker1000 molecular weight standards (BioVentures). The raw capillary electrophoresis data was processed using Attagraph software (Attagene).

Sequence of Peroxisome proliferator-activated receptor gamma (Homo sapiens) (P37231 whole entry, looked up): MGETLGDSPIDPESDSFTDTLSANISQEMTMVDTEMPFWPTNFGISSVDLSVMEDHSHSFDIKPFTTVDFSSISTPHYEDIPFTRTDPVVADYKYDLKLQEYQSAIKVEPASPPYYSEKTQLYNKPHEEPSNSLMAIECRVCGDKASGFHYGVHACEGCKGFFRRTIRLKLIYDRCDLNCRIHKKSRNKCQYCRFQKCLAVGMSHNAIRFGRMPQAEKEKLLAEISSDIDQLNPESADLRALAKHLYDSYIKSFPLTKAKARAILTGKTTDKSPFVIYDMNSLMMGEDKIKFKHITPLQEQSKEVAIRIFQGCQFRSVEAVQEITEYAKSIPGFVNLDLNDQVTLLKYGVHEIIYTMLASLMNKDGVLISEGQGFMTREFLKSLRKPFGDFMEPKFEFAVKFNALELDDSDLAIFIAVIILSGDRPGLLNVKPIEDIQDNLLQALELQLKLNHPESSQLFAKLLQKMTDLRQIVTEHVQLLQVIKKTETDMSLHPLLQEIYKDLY

Row | Compound | AC50 | outcome
1 | C=C(c1ccc(C(=O)O)cc1)c1cc2c(cc1C)C(C)(C)CCC2(C)C | 1.1 µM (active) | 
2 | CC(C)(Oc1ccc(CCNC(=O)c2ccc(Cl)cc2)cc1)C(=O)O | 14 µM (active) | 
3 | C[C@@H]1C[C@H]2[C@@H]3CCC4=CC(=O)C=C[C@]4(C)[C@@]3(F)[C@@H](O)C[C@]2(C)[C@@]1(O)C(=O)COP(=O)(O)O |  | inactive
4 | C[C@]12C=CC(=O)C=C1CC[C@@H]1[C@@H]2C(=O)C[C@@]2(C)[C@H]1CC[C@]2(O)C(=O)CO |  | inactive
5 | CC(C)(Oc1ccc(Cl)cc1)C(=O)O | 80.6 µM (active) | 
6 | CC(C)(Oc1ccc(C2CC2(Cl)Cl)cc1)C(=O)O (configuration not stated) | 37.3 µM (active) | 
7 | Cc1nc(-c2ccc(C(F)(F)F)cc2)sc1C(=O)NCc1ccc(OC(C)(C)C(=O)O)cc1 | 1.29 µM (active) | 
